Test results reported in PubChem BioAssay.

target: Dickkopf-related protein 1 (Homo sapiens) (UniProt O94907); experiment: small molecules binding DKK1 protein – biochemical, small-molecule microarray, 635 nm fluorescence scan, primary screen (AID 1106); settings: higher = more signal;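 note: score merges emission near 667 nm with signal to noise over three replicate slides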
Sequence (O94907 whole entry, looked up): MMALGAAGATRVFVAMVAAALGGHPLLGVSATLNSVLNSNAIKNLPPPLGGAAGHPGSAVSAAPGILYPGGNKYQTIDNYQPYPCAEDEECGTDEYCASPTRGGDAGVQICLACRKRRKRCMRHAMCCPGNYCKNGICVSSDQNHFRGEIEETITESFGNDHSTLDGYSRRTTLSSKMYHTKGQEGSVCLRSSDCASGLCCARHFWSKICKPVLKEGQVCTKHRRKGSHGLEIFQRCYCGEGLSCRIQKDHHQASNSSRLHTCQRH

Row | Structure (SMILES) | composite z-score
1 | CCN1C(=O)[C@H]2[C@H]3[C@H](O)[C@H](O)CC(=NO[C@H](C)c4cn([C@H](CO)Cc5ccccc5)nn4)[C@@H]3CC[C@H]2C1=O | 0.553
2 | C#CCCCON=C1C[C@@H](O)[C@@H](O)[C@@H]2[C@@H]3C(=O)N(C[C@@H]4CCCO4)C(=O)[C@@H]3CC[C@@H]12 | 0.449
3 | COC(=O)CC=C[C@@H](C)[C@@H](C=NOC[C@@H](O)COCc1ccco1)NS(=O)(=O)c1ccc(C)cc1 | 0.864
4 | CC(=O)OC[C@H]1O[C@H](CC=NO[C@@H](C)c2cn([C@H](CO)Cc3ccccc3)nn2)C=C[C@@H]1OC(C)=O | 1.05
5 | CCc1cc2c(nc1CC)CCN(CCC(C)=NO[C@@H]1O[C@H](COC(C)=O)[C@@H](OC(C)=O)[C@H](OC(C)=O)[C@H]1OC(C)=O)C2 | 1.32
6 | CC(C)(C)N1C(=O)[C@H]2[C@@H]3C(=CC[C@H]2C1=O)C(=O)[C@H]1O[C@H]1[C@H]3O | 0.512
7 | CC(C)=NOC(C)CN1CCCCc2nc(C)c(C)cc21 (stereo not drawn) | 0.619
8 | Cc1ccc2[nH]c3nc(CCCn4ccnc4-c4ccccc4)nnc3c2c1 | 0.869
9 | COc1ccc(COC(=O)NN=C2C[C@@H](O)[C@@H](O)[C@@H]3[C@@H]4C(=O)N([C@@H](C)c5ccccc5)C(=O)[C@@H]4CC[C@H]23)cc1 | -0.769
10 | COC(=O)CC=C[C@@H](C)[C@@H](C=NOC(C)CN1CCCCc2nc(C)c(C)cc21)NS(=O)(=O)c1ccc(C)cc1 (stereo partly drawn) | 0.846
11 | CO[C@@H]1COC(=O)[C@H](CCSC)NC(=O)CC=C[C@@H](C)COC(=O)[C@@H]2CCCN2C(=O)CC=C[C@H]1C | 1.01
12 | COC(=O)[C@H](C)NC(=O)CC=C[C@@H](C)[C@@H]1C=C[C@H](O)[C@@H](CO)O1 | 1.3
13 | CO[C@@H](C(C)C)[C@@H](C)C1OC(=O)CC1O (stereo partly drawn) | -0.166
14 | COc1ccc(OC[C@@H](CO)OC)cc1 | 0.321
15 | COC(=O)[C@H](C)NC(=O)CCC1CC(OC(=O)NCc2ccc3c(c2)OCO3)CC2(CCCC(COC(=O)NCCC(C)C)O2)O1 (stereo partly drawn) | 0.205
16 | COc1cccc([C@H]2Oc3ccc(OC)cc3C(=NO[C@@H](C)c3cc(-c4c(C)cc(C)cc4C)no3)[C@@H]2O)c1 | -3.26
17 | CCOC(=O)CCN1C(=O)[C@H]2[C@H]3[C@H](O)[C@H](O)CC(=NNC(=O)OCC)[C@H]3CC[C@H]2C1=O | 0.913
18 | O=C1[C@H]2[C@H]3[C@H](O)[C@H](O)CC(=NOC[C@@H](O)COCc4ccco4)[C@@H]3CC[C@H]2C(=O)N1Cc1ccc2c(c1)OCO2 | 1.47
19 | CC(=O)OC[C@H]1O[C@H](CC=NO[C@@H](C)c2cc(-c3c(C)cc(C)cc3C)no2)C=C[C@@H]1OC(C)=O | -0.0281
20 | CCO[C@H](c1cc(OC)cc([N+](=O)[O-])c1OC)[C@H](C)[C@@H](OC)[C@H](C)C=CCC(=O)OC | -0.359
21 | COC(=O)[C@H](C)NC(=O)CCC1CC(OC(=O)NCc2ccc3c(c2)OCO3)CC2(CCCC(COC(=O)NCCc3ccc(Cl)cc3)O2)O1 (stereo partly drawn) | 1.87
22 | COc1ccc(COC(=O)NN=C2C[C@@H](O)[C@@H](O)[C@@H]3[C@@H]4C(=O)N(c5cccc(Oc6ccccc6)c5)C(=O)[C@@H]4CC[C@H]23)cc1 | -0.767
23 | COc1cccc([C@H]2Oc3ccc(OC)cc3C(=NOCC[C@@H]3C=C[C@H](OC(C)=O)[C@@H](COC(C)=O)O3)[C@@H]2O)c1 | 0.718
